# Measured values from the supplement of paper PMC6411743.
# ± gives the standard deviation of the averaged measurements. About 6,500 targets were measured; listed, in parts, are those with the largest changes and a random draw of the rest.
# Tests used:
# Experiment in all cases: NP40-soluble protein abundance relative to vehicle (solubility fold change) (ratio); higher = more soluble protein in presence of ATP
# [1] = biological target: T1, I3L0H8|Q9NUU7|Q9NUU7-2 (UniProt Q9NUU7)
# T1 sequence (whole entry): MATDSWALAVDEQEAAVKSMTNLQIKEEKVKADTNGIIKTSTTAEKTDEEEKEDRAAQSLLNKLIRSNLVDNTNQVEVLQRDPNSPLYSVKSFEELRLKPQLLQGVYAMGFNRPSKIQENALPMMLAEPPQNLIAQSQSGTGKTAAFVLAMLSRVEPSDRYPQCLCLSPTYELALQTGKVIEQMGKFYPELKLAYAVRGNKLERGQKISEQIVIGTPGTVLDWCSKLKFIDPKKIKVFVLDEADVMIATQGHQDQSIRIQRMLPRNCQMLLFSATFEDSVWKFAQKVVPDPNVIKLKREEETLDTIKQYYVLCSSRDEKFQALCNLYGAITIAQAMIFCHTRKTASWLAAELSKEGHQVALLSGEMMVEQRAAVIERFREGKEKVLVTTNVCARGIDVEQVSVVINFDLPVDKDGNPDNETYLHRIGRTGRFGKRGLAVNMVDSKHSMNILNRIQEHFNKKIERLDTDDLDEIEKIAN
# How it was run: (§1)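 In three independent experiments, Jurkat crude lysate made by Dounce homogenisation was treated for 10 min at room temperature and then 3 min at 37 °C with eight concentrations ranging from 0.1 to 10 mM. It was then solubilised with 0.8% NP40 plus benzonase for 60 min at 4 °C and ultracentrifuged. The supernatant was TMT-labelled for LC-MS/MS, and each value is the fold change against the detergent-processed vehicle for the same replicate, using vsn-normalised intensities.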
# [2] = biological target: T2, J3KPS0|Q9NXW2 (UniProt Q9NXW2)
# T2 sequence (whole entry): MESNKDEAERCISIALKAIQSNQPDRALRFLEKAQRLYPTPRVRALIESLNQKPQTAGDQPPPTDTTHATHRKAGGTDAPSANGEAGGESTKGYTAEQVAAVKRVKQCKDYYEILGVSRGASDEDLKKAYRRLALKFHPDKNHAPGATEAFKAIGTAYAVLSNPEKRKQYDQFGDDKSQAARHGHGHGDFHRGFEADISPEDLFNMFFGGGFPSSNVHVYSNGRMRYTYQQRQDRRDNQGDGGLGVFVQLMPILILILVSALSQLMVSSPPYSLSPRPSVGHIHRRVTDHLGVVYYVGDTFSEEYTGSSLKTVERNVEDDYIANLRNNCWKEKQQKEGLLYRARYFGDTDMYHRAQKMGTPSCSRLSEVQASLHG
# How it was run: as §1
# [3] = biological target: T3, SNAP23 (UniProt O00161)
# T3 sequence (whole entry): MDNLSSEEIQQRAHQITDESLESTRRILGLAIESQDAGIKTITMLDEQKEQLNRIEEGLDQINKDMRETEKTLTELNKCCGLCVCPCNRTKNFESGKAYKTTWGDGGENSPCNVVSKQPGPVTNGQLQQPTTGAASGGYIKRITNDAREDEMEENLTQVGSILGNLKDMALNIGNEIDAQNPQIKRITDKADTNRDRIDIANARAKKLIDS
# How it was run: as §1
# [4] = biological target: T4, UniProt O14966|O14966-2
# T4 sequence (whole entry): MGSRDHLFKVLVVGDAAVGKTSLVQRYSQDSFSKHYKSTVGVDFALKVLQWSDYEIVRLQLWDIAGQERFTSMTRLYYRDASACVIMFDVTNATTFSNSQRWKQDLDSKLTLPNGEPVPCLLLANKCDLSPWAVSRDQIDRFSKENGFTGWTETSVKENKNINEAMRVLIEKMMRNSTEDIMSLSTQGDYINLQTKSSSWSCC
# How it was run: as §1
compound,measurement,setting,value
Nc1ncnc2c1ncn2[C@@H]1O[C@H](COP(=O)(O)OP(=O)(O)OP(=O)(O)O)[C@@H](O)[C@H]1O [adenosine triphosphate],NP40-soluble protein abundance,[1]; concentration: 1mM,1.03 ± 0.02
same,NP40-soluble protein abundance,[1]; concentration: 2mM,1.03 ± 0.028
same,NP40-soluble protein abundance,[1]; concentration: 4mM,1 ± 0.03
same,NP40-soluble protein abundance,[1]; concentration: 6mM,1.02 ± 0.058
same,NP40-soluble protein abundance,[1]; concentration: 8mM,1.02 ± 0.012
same,NP40-soluble protein abundance,[1]; concentration: 10mM,1.02 ± 0.013
same,NP40-soluble protein abundance,[2]; concentration: 1mM,0.902 ± 0.035
same,NP40-soluble protein abundance,[2]; concentration: 2mM,0.898 ± 0.056
same,NP40-soluble protein abundance,[2]; concentration: 4mM,0.867 ± 0.058
same,NP40-soluble protein abundance,[2]; concentration: 6mM,0.846 ± 0.12
same,NP40-soluble protein abundance,[2]; concentration: 8mM,0.845 ± 0.11
same,NP40-soluble protein abundance,[2]; concentration: 10mM,0.833 ± 0.1
same,NP40-soluble protein abundance,[3]; concentration: 1mM,0.944 ± 0.077
same,NP40-soluble protein abundance,[3]; concentration: 2mM,0.947 ± 0.024
same,NP40-soluble protein abundance,[3]; concentration: 4mM,0.943 ± 0.021
same,NP40-soluble protein abundance,[3]; concentration: 6mM,1 ± 0.061
same,NP40-soluble protein abundance,[3]; concentration: 8mM,0.921 ± 0.02
same,NP40-soluble protein abundance,[3]; concentration: 10mM,0.883 ± 0.03
same,NP40-soluble protein abundance,[4]; concentration: 1mM,0.995 ± 0.072
same,NP40-soluble protein abundance,[4]; concentration: 2mM,1.01 ± 0.075
same,NP40-soluble protein abundance,[4]; concentration: 4mM,0.958 ± 0.099
same,NP40-soluble protein abundance,[4]; concentration: 6mM,1.03 ± 0.09
same,NP40-soluble protein abundance,[4]; concentration: 8mM,0.99 ± 0.1
same,NP40-soluble protein abundance,[4]; concentration: 10mM,1.01 ± 0.04
